# Measured values: PubChem BioAssay
# Active and inactive are the calls of the source.
# What was measured:
# Albumin (Bos taurus) = Albumin (Bos taurus) (UniProt P02769); assay: bovine serum albumin binders on microarray, profiling panel, artefact control for SMM control protein annotation, biochemical, small-molecule microarray, Alexa647 label, 635/667 nm fluorescence (AID 1118); conditions: BSA-A647 binding, fluorescence 635 nm, higher = more signal;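 also: score merges 667 nm emission intensity and signal-to-noise per printed compound spot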
# Chain of Albumin (Bos taurus) (P02769 whole entry, looked up): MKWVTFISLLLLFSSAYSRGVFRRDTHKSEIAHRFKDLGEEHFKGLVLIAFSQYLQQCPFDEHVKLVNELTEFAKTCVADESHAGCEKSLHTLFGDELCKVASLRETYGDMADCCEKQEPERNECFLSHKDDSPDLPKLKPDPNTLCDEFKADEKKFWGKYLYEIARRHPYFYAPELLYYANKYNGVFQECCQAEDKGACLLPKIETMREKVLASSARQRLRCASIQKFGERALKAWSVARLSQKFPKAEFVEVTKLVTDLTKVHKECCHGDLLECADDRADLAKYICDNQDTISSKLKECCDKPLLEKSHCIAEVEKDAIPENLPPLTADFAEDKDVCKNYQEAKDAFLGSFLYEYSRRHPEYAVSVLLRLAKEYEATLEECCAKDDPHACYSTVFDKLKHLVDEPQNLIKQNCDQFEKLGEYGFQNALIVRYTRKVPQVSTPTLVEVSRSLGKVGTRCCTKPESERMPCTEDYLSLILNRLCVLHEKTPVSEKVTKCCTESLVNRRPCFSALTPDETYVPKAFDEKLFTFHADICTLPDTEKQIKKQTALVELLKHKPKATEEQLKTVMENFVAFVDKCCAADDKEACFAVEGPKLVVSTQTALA
# [1] = small-molecule microarray binders of probe aXIP, primary screen, biochemical, NeuroSMM set, 635/667 nm fluorescence (AID 1119); conditions: higher = more signal, called active from +8 up or from −8 down;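 also: probe is the protein aXip251-270 applied at 1 µg/mL to compound-printed slides; binding of probe to printed compounds measured as 667 nm fluorescence plus signal to noise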
# [2] = small-molecule binders of probe aNOTCH3, primary screen, biochemical, small-molecule microarray, 635/667 nm fluorescence (AID 1120); conditions: higher = more signal;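 also: probe is a biotin-tagged antibody raised against NOTCH3 rather than NOTCH3 protein; score merges spot fluorescence near 667 nm with spot signal to noise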
# [3] = small-molecule binders of probe aNOTCH2, primary screen, biochemical, small-molecule microarray, 635/667 nm fluorescence (AID 1121); conditions: higher = more signal;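 also: score merges feature fluorescence read at 667 nm with its signal to noise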
# [4] = biological target: Carbonic anhydrase 2 (Homo sapiens) (UniProt P00918); assay: CAII small-molecule binders, profiling panel, biochemical, small-molecule microarray, Alexa647-labelled CAII (AID 1122); conditions: CAII-A647 binding fluorescence, higher = more signal
# [5] = COS7 lysate on small-molecule microarray, probe aHis, 635 nm (AID 1123); conditions: COS7 cell lysate, fluorescence, higher = more signal;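 also: z-score combines 667nm fluorescence intensity with signal-to-noise per printed compound spot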
# [6] = compound binding in COS7 lysate, probe aLAP1, primary screen, cell lysate, small-molecule microarray (AID 1124); conditions: probe aLAP1, fluorescence, higher = more signal;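 also: lysate comes from COS7 cells expressing LAP1 and is applied at 0.3 µg/mL; score merges spot fluorescence near 667 nm with signal-to-noise over triplicate slides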
# Sam68 (KHDRBS1) = assay: Sam68 small-molecule binders, primary screen, biochemical, small-molecule microarray, 635 nm fluorescence (AID 1125); conditions: small-molecule microarray binding, higher = more signal;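 also: score merges 667 nm channel intensity with signal to noise over triplicate slides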
# [7] = tested on: Chordin-like protein 2 (CHRDL2); assay: CHRDL2 small-molecule binders, primary screen, biochemical, small-molecule microarray, 635 nm fluorescence (AID 1126); conditions: small-molecule microarray binding, fluorescence 635 nm; higher = more signal;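 also: printed compound slides probed with Chrdl2 protein at 4 µg/mL for 1 h at 4 C; score merges 667 nm emission intensity with signal to noise over three replicate slides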
# [8] = biological target: Concanavalin-A (Canavalia ensiformis) (UniProt P02866); assay: ConA small-molecule binders, primary screen, artefact control for SMM control protein annotation, biochemical, small-molecule microarray, Alexa647 label, 635 nm (AID 1127); conditions: ConA-A647 binding fluorescence, higher = more signal;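 also: z combines 667 nm emission intensity with signal-to-noise across three replicate slides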
# Chain of Concanavalin-A (Canavalia ensiformis) (P02866 whole entry, looked up): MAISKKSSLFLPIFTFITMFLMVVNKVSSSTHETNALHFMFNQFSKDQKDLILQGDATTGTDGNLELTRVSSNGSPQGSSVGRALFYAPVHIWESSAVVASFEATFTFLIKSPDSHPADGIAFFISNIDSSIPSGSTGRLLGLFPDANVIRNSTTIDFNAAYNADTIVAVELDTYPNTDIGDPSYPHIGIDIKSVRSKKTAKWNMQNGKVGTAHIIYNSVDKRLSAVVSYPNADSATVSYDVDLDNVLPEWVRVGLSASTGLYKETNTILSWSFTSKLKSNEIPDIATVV
SMILES,composite z-score (Albumin (Bos taurus)),composite Z-score [1],composite z-score [2],composite z-score [3],composite z-score [4],composite z-score [5],composite z-score [6],composite z-score (Sam68 (KHDRBS1)),composite z-score [7],composite z-score [8]
O=C1C2C=CC(C(O)c3ccco3)N(Nc3ccccc3)C2C(=O)N1c1ccccc1 (stereo not given),0.507,0.0089 (inactive),-0.153,-0.141,0.757,0.467,-0.102,-0.161,-0.727,-0.222
COc1ccc([Si](C)(C)[C@H]2[C@H](CCO)O[C@@]3(C(=O)N(Cc4ccccc4)c4ccc(N5C(=O)c6ccccc6Oc6ccccc65)cc43)[C@@H]2C)cc1,0.467,-0.216 (inactive),-0.0984,-0.106,0.532,1.47,0.62,0.442,0.214,0.823
COCC1=C2[C@@H](CCc3ccccc3)OB(O)C[C@@H]2[C@@H]2C(=O)N(C)C(=O)[C@@H]2C1,0.229,0.289 (inactive),-0.0918,-0.108,0.21,0.06,-0.179,0.106,0.5,-0.141
CCOC(=O)C=Cc1cc(F)ccc1O,-0.0584,-0.276 (inactive),-0.0324,-0.0995,0.384,0.149,0.0926,0.161,0.133,0.126
Cc1cccc([C@H]2C[C@H]3C(Br)=C[C@@H]2C(=O)[C@]32CO2)c1,-0.904,0.289 (inactive),-0.125,-0.16,-0.255,-0.498,-0.552,-0.721,0.563,-0.051
C=C(COC)/C(=C/C[C@@H](OC(C)=O)c1ccc(CO)o1)c1cc(C(=O)OC)ccc1OC,-0.418,0.615 (inactive),-0.0647,-0.133,0.579,0.694,0.662,0.246,-0.228,0.581
COc1cc(NN2C(C(O)c3cc(OC)c(OC)c(OC)c3)C=CC3C(=O)N(c4ccccc4)C(=O)C32)cc(OC)c1OC (stereo not given),1.06,0.573 (inactive),0.612,0.044,0.722,2.19,0.289,1.32,0.476,1.2
COc1ccc([Si](C)(C)[C@@H]2[C@@H](CCn3cc([C@H](O)c4ccccc4)nn3)O[C@]3(C(=O)N(Cc4cccc(N5C(=O)c6cccc7cccc5c67)c4)c4ccccc43)[C@H]2C)cc1,0.371,0.0425 (inactive),-0.157,-0.155,0.405,0.992,-0.64,0.173,-1.09,0.234
